# Cruzain inh Det – cruzain (T. cruzi) inhibition with detergent; P25779; purified cruzain, Z-FR-AMC fluorescence, 0.01% Triton; Potency, µM, without a hit: max response, negative = inhibition, most hits filed as inhibitors; hit rate 0.43% among 200,000; AID 1478;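 note: plate controls were neutral wells for no effect and buffer without enzyme for full effect; nearly all actives have a fitted effect of over 40% in size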
# Target sequence (P25779 123-467 limits assumed): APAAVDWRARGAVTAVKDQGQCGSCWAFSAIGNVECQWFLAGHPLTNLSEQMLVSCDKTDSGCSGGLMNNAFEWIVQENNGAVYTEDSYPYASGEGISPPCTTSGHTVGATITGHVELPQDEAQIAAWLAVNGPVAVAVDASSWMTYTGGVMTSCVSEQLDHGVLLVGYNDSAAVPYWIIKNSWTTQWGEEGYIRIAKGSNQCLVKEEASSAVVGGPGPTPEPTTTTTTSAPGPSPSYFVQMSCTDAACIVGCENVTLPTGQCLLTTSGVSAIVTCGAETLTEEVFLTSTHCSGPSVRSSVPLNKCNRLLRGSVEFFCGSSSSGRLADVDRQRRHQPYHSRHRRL
#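 Enzyme 1.5 nM, Z-FR-AMC 2 uM, NaOAc 100 mM pH 5.5, DTT 5 mM, Triton X-100 0.01%; 15 min RT compound preincubation; kinetic ex360/em450, 60 s delta.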
# Cruzain noTriton – inhibitors of Trypanosoma cruzi cruzain without detergent. hit rate 2.3% among 200,000. purified cruzain, Z-FR-AMC fluorescence, no detergent. AID 1476. Potency, µM, without a hit: max response, negative = inhibition, actives largely listed as inhibitors. P25779;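 note: plate controls were enzyme without inhibitor for no effect and buffer without enzyme for full effect; nearly all actives have a fitted effect of over 40% in size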
#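 Purified cruzain at 1.5 nM, pre-incubated 15 min with compound at room temperature in 100 mM sodium acetate pH 5.5, 5 mM DTT, 0.00005% Triton X-100. Reaction started with 2 uM Z-FR-AMC; AMC fluorescence increase over 60 s gives rate.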
# The depositor's hits bear a star; u = inconclusive. Only some compounds are listed: those with a hit (about 2.6% of all), similar ones and a draw of the others. Calls come from the whole dose curve; as a rule, active = well fitted curve in the direction sought with a large enough effect; inconclusive = small, poorly fitted or top-dose-only effect, or another doubt; inactive = no such curve, though single readings can be large; an effect the other way counts as inactive or inconclusive. Potency is the fitted concentration of half-maximal effect.
SMILES,Cruzain inh Det,Cruzain noTriton
Cn1cccc1CC(=O)NNC(=S)Nc1ccc(Cl)cc1Cl,1.1%,3.2%
C/C(=N\Nc1ccc(S(=O)(=O)Nc2ccc(Cl)cc2)cc1[N+](=O)[O-])c1ccc(N2CCOCC2)cc1,-6.4%,10µM*
COc1ccc(NC(=O)c2ccc3ccccc3n2)cc1S(=O)(=O)Nc1ccccc1Cl,-2.0%,12.6µM*
Cc1c(C(=O)NC(Cc2ccccc2)c2nc3ccccc3[nH]2)cccc1[N+](=O)[O-] (stereo not drawn),u,-25.4%
CCNC(=S)NNC(=O)c1cc(-c2ccc(OC)cc2)nc2ccccc12,-1.1%,23.2%
CN(C)c1ccc(C(=C2C=CC(=[N+](C)C)C=C2)c2c(O)c(S(=O)(=O)O)cc3cc(S(=O)(=O)O)ccc23)cc1,-2.1%,-4.8%
COc1ccc(C2C(C(=O)Nc3ccc(C)cc3C)=C(C)Nc3nc(SC)nn32)cc1OC (stereo not drawn),-0.4%,-4.5%
CN(Cc1ccc(F)cc1)S(=O)(=O)c1nnc(NC(=O)c2ccccc2)s1,-1.2%,u
CC(=O)N[C@@H](c1ccccc1)[C@]1(C)C[C@H]1[C@@H](C)C(=O)Nc1ccc2ccccc2c1,-1.6%,u
COc1ccc(C=C(c2ccc(OC)cc2)c2ccc(OC)cc2)cc1,-21.5%,12.6µM*
CCc1c(C)sc(NC(=O)c2cc(-c3ccc(OC)c(OC)c3)on2)c1C#N,-3.6%,-8.1%
Cc1n[nH]c(=S)n1/N=C/c1ccc(-c2ccccc2[N+](=O)[O-])o1,-1.8%,-6.9%
O=[N+]([O-])c1cc2c(c(CSc3nnc(Nc4ccccc4)s3)c1)OCOC2,-0.8%,u
COc1cc(/C=C/C(=O)Nc2ccc(N3CCCCC3)c(S(=O)(=O)Nc3ccccc3Cl)c2)cc(OC)c1OC,-2.0%,13.2%
CCCNC(=O)CCSc1nc(-c2ccc3c(c2)OCO3)cc(C(F)(F)F)n1,-1.2%,-3.0%
COC(=O)c1ccc(C23CC4(C2)[C@H](CN(Cc2ccc(-c5ccccc5)cc2)[C@@H]4c2ccccc2)C3c2ccc(Cl)nc2)cc1 (stereo partly drawn),3.2%,15.8µM*
N#Cc1c(NC(NC(=O)c2ccco2)C(=O)c2ccccc2)sc2c1CCCC2 (stereo not drawn),-4.0%,25.1µM*
Nc1ccccc1C(=O)/C=C/c1ccccc1,1.9%,-2.7%
COc1ccc(-c2c[n+]3c4n2CCCCC4=C(c2ccc(Br)cc2)C3)cc1,-25.7%,10µM*
CCCc1ccc(-c2cc(C(=O)N/N=C/c3ccc([N+](=O)[O-])o3)c3ccccc3n2)cc1,-2.2%,15.8µM*
CCSc1nnc(NC(=O)c2cc(-c3ccc(C)c(C)c3O)n[nH]2)s1,-1.6%,3.98µM*
Cc1cccc(NC(=O)Cn2c(=O)n(Cc3ccc(C(=O)NCc4ccc5c(c4)OCO5)cc3)c(=O)c3ccccc32)c1,6.1%,3.98µM*
CCOC(=O)c1sc(NC(=O)c2nc(SCC)ncc2Cl)c(C(=O)OCC)c1C,-0.4%,-2.1%
CNC(=O)c1c(NC(=O)c2ccc(S(=O)(=O)N3CCCC(C)C3)cc2)sc2c1CCC2 (stereo not drawn),-2.5%,-5.1%
Cc1ccc(C)n1NC(=O)c1ccc(Cl)cc1,1.2%,-3.9%
SMILES,Cruzain inh Det,Cruzain noTriton
Oc1oc(-c2ccco2)nc1C=Nc1ccccc1,-20.6%,-9.2%
CCOc1ccc(CNC(=S)N/N=C\c2ccc([N+](=O)[O-])cc2)cc1,-4.0%,20µM*
O=C(Nc1cccc(S(=O)(=O)Nc2ccccc2Cl)c1)c1ccc(Cl)nc1,-3.9%,0.5%
CC(C)(C)C(=O)Nc1ccc2nc(SCC(=O)N3CCCC3)sc2c1,-5.0%,10.3%
CC(=O)Nc1ccc(-c2nnc3n(CC(C)C)c(=O)c4ccccc4n23)cc1,-3.1%,-5.4%
CCOc1ccc(/C=N/NC(=S)Nc2c(C)cccc2C)cc1,-6.6%,-1.0%
Cc1ccc(S(=O)(=O)N2CCCc3cc(NS(=O)(=O)c4cccc(Cl)c4)ccc32)cc1,-1.9%,25.1µM*
C=C(CCC12O[C@H](C(=O)O)[C@@](O)(C(=O)O)[C@](C(=O)O)(O1)[C@H](OC(=O)/C=C/[C@@H](C)C[C@@H](C)CC)[C@H]2O)[C@@H](OC(C)=O)[C@H](C)Cc1ccccc1,-8.1%,26.4%
O=c1[nH]c(SCc2cccc([N+](=O)[O-])c2)nc2nc[nH]c12,1.7%,6.1%
CCOc1ccc(-c2nc3c(c(SCC(=O)N4CCCCC4)n2)Cc2cc(C)ccc2O3)cc1,-0.9%,-14.8%
c1ccc(C2Oc3ccccc3C3CC(c4cccs4)=NN32)cc1 (stereo not drawn),-13.2%,-3.3%
COc1ccc(S(=O)(=O)N2c3ccc(Cl)cc3[C@](O)(c3ccccc3Cl)[C@@H]2C(=O)N2CCC[C@H]2C(N)=O)cc1OC,-2.7%,u
COc1ccccc1CNC(=O)c1ccc2[nH]c(C)c(C)c2c1,-5.1%,-13.2%
C=CCN(c1ccccc1OC)S(=O)(=O)c1cccc(C(=O)OCC(=O)c2c[nH]c3ccccc23)c1,-2.8%,-26.9%
CCCN1CCN(c2ncnc3sc(C(=O)Nc4ccc(N(CC)CC)cc4C)c(C)c23)CC1,-1.5%,-22.0%
O=C1CC(c2ccccc2)Cc2[nH]c(=O)c(-c3nc(-c4ccc(F)cc4)cs3)cc21 (stereo not drawn),4.9%,5.2%
Cc1nn(-c2ccccc2)c(N2CCCC2)c1/C=N/NC(=O)c1cc(-c2ccccn2)nc2ccccc12,-5.5%,5.9%
CCCCC(=O)Nc1ccc(C(=O)Nc2ccc(OC)cc2[N+](=O)[O-])cc1,1.9%,15.8µM*
Cc1c(O)c(CN2CCCC2)cc2c3c(c(=O)oc12)CCC3,-19.8%,u
CC(/C=N/NC(=O)c1ccc(CN2c3cccc4cccc(c34)S2(=O)=O)cc1)c1ccccc1 (stereo not drawn),-5.0%,10µM*
COc1ccc(/C=N/NC(=O)c2ccco2)cc1Cn1nc(C)cc1C,-3.8%,-5.4%
COCCCNC(=O)N1[C@H](c2cccs2)[C@@H](C)C(=O)[C@@H](C)[C@@H]1c1cccs1,-4.1%,-0.7%
CCOc1ccccc1N/C(=N/c1nc(C)cc(C)n1)NC(=O)Nc1ccc(Cl)c(Cl)c1,1.1%,3.98µM*
C#CCn1c(=NC(=O)c2ccc(S(=O)(=O)N3CCCc4ccccc43)cc2)sc2cc(S(N)(=O)=O)ccc21,-2.0%,7.94µM*
Cc1onc(-c2c(F)cccc2Cl)c1C(=O)OCC(=O)NC(c1ccccc1)c1ccccc1,-3.9%,31.6µM*
SMILES,Cruzain inh Det,Cruzain noTriton
CC(C)CCNc1nc2c(S(=O)(=O)c3ccc(Br)cc3)nnn2c2ccsc12,3.6%,u
COc1ccccc1NC(=O)CN1C(=O)C2(SCC(=O)N2c2ccc(C)c(C)c2)c2ccccc21 (stereo not drawn),-2.3%,-20.5%
Cc1ccccc1-c1ccc(Nc2ccc(N3CCOCC3)cc2)nn1,-9.4%,25.1µM*
COc1ccc(CCNC(=O)CSc2nc3ccccc3nc2Cc2ccc(C)cc2)cc1OC,-5.5%,u
COc1ccc(-c2cc(C(=O)NCc3ccc(F)cc3)c3c(-c4ccc(F)cc4)[nH]nc3n2)cc1OC,-0.4%,u
COc1ccc(NC(=O)Cn2c(=O)n(Cc3ccc(C(=O)NCc4ccccc4Cl)cc3)c(=O)c3ccccc32)cc1OC,-0.7%,-8.1%
CSCC[C@H](NC(=O)CC(C)(C)C)c1nc2ccccc2[nH]1,-0.5%,-5.9%
COc1ccc(S(=O)(=O)Nc2ccc(F)cc2)cc1N(C)S(=O)(=O)c1ccc(Cl)cc1,-3.4%,20µM*
O=C(O)c1ccc(Nc2nc3ccccc3c3nncn23)cc1,-0.3%,-8.7%
FC(F)(F)c1ccc(C2[C@H]3CN(Cc4ccc(-c5ccccc5)cc4)[C@H](c4ccccc4)C34CC2(c2ccccc2)C4)cc1 (stereo partly drawn),3.0%,12.6µM*
